RE007 growth inh: less growth of the S. pombe RE007 Vpr strain; Potency, µM (doses to about 92.2 µM), for inactives: at the top dose activity change, negative = less growth, usual class: inhibitors; 0.21% of 360,000 active; AID 651644; S. pombe RE007 Vpr strain, BacTiter-Glo ATP luminescence, 24 h; active means well fitted falling curve with a large enough effect; inconclusive means small, poorly fitted or top-dose-only effect; inactive means no such curve, though single readings can be large or run the other way; further: on the % scale 0 is the no-effect control and ±100 the full control effect; nearly all actives have a fitted effect of over 50% in size
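Fission yeast RE007 carrying one integrated HIV-1 vpr copy, seeded at OD 0.01 in PMG+AL medium with 23 nL pinned compound. Grown 24 h at 30 degrees; viability read by BacTiter-Glo luminescence after 5 min.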
AmpC detergent: inhibitors of E. coli AmpC beta-lactamase with detergent; P00811; AmpC hydrolysis of nitrocefin, absorbance 480 nm, 0.01% Triton; Potency, µM (doses to about 114 µM), inactives show top-dose activity change, negative = inhibition, hits mostly inhibitors; 0.041% of 370,000 active; AID 485294;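 further: 0% = no-compound wells and -100% = no-enzyme wells; nearly all actives have a fitted effect of over 25% in size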
Target sequence (P00811 whole entry, looked up): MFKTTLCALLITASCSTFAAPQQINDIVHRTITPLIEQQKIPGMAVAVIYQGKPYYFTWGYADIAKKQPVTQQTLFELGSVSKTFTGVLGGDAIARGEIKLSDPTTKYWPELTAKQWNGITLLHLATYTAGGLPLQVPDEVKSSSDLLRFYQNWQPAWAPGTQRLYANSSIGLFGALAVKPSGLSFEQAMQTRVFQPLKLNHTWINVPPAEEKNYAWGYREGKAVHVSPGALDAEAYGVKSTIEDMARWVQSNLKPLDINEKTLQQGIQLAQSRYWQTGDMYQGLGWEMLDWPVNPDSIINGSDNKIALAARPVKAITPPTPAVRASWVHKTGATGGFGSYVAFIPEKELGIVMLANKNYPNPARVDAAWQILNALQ
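20 mM phosphate pH 7.0 + 0.01% (detergent screen) or 0.0001% Triton X-100; 5.3 nM AmpC reagent; cpd preinc 15 min RT; nitrocefin (800 uM stock) to start; A480 q20 s × 4 min; Activity was normalised to no-enzyme and no-compound control wells.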
Sm TGR inh: S. mansoni TGR enzyme inhibition; Q962Y6; purified TGR, DTNB reduction, TNB absorbance 405 nm; Potency, µM (series often up to 114 µM), for inactives: at the highest dose activity change, negative = inhibition, most hits filed as inhibitors; 3% of 360,000 active; further: on the % scale 0 is the no-effect control and ±100 the full control effect; nearly all actives have a fitted effect of over 60% in size
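Kinetic colorimetric format: TGR-catalysed, NADPH-driven DTNB reduction monitored via TNB absorbance. Enzyme dispensed at 20 nM; compound exposure 15 min at room temperature before reaction start.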
SARS PLP yeast: SARS-CoV PLP inhibition in yeast; S. cerevisiae expressing SARS-CoV PLpro, growth rescue; 0.19% of 330,000 active; Potency, µM (highest dose often 32.9 µM), for the others: at the top dose activity, positive = growth rescue, most hits filed as activators; calls by dose curve; further: 0% is about no effect; nearly all actives have a fitted effect of over 55% in size
TbPYK inhibitor: inhibitors of Trypanosoma brucei pyruvate kinase; Q57TT1; TbPYK enzyme, Kinase-Glo Plus ATP luminescence, 45 min; Potency, µM (highest dose often 76.8 µM), for the others: at the highest dose activity, negative = inhibition, usual class: inhibitors; 0.12% of 410,000 active; further: on the % scale 0 is the no-effect control and ±100 the full control effect; nearly all actives have a fitted effect of over 50% in size
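Quantitative HTS: titrated library compounds versus trypanosomal pyruvate kinase in TEA buffer (pH 7.2) containing KCl, MgCl2, BSA and Tween-20. Reactions were initiated with ADP, 130 uM final. Kinase-Glo Plus luminescence was read after 45 min at RT.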
AmpC inh no detg: blocks E. coli AmpC beta-lactamase in detergent-free assay | Potency, µM (series often up to 57.1 µM), for inactives: at the top dose activity change, negative = inhibition, most hits filed as inhibitors | P00811 | AmpC nitrocefin hydrolysis, absorbance 480 nm, 0.0001% Triton | 0.52% of 330,000 active;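 further: plate controls were no compound for no effect and no enzyme for full effect; nearly all actives have a fitted effect of over 20% in size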
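20 mM phosphate pH 7.0 + 0.01% (detergent screen) or 0.0001% Triton X-100; 5.3 nM AmpC reagent; cpd preinc 15 min RT; nitrocefin (800 uM stock) to start; A480 q20 s × 4 min; Activity was normalised to no-enzyme and no-compound control wells.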
Starred values were filed as active, the others as inactive; ? = inconclusive; nt = no result given; [ ] = another dose, or the depositor's remark. Most compounds without a hit are left out; they make up all but 3.3% or so of the library. Unless noted, the call rests on the fitted dose curve; in most records, active means well fitted curve in the direction sought with a large enough effect; inconclusive means small, poorly fitted or top-dose-only effect, or another doubt; inactive means no such curve, though single readings can be large; an effect the other way counts as inactive or inconclusive. Potency means the concentration at half of the fitted maximal effect.

SMILES | RE007 growth inh | AmpC detergent | Sm TGR inh | SARS PLP yeast | TbPYK inhibitor | AmpC inh no detg
O=C1CC(N2CC=C(c3ccc(F)cc3)CC2)C(=O)N1c1ccc(F)cc1 (stereo not drawn) | ? | -4.9% | 14.1µM* | -26.6% | 0.0% | 11.7%
O=C(Cc1cccs1)N/N=C/C=C\c1ccco1 | -0.7% | -7.9% | 25.1µM* | 9.3% | -9.7% | -30.8%
COc1ccc(C(C)=O)cc1COC(=O)c1ccc(C)c(S(=O)(=O)N2CCOCC2)c1 | 0.9% | -1.8% | 3.55µM* | -2.1% | -2.0% | 145.5%
CCOC(=O)c1c(C)oc2c1c(C(c1ccncc1)N1CCOCC1)c(O)c1ccccc12 (stereo not drawn) | 39.8µM* | -4.6% | 1.26µM* | -37.5% | -11.9% | 242.4%
O=C(Nc1ccc(Cl)cc1C(=O)O)c1ccc2c(c1)C(=O)N(Cc1ccco1)C2=O | 7.9% | -13.3% | 50.1µM* | -1.1% | 0.9% | -16.6%
COc1ccc(O)c(-c2cc(-c3cccc(Br)c3)n[nH]2)c1 | ? | -9.2% | 1.7%[11.4 µM] | -21.8% | -5.1% | 2.24µM*
CCOC(=O)CS(=O)(=O)c1nc(-c2ccccc2)cc(C(F)(F)F)n1 | ? | -6.9% | ? | -56.6% | -0.4% | -2.2%
O=C(O)Cc1nc(-c2cccnc2)sc1-c1ccc(Br)cc1 | 5.1% | 5.5% | 11.2µM* | -1.2% | -6.3% | -42.2%
CCOc1ccc(-c2cc(OC(=O)c3ccc(F)cc3)c3c(C)oc(C)c3c(=O)c2)cc1 | nt | -13.6% | ? | nt | -9.9% | nt
CCOC(=O)C1=C(Cc2ccc(C)cc2)C(=O)c2ccccc2C1=O | nt | -12.3% | 8.91µM* | -39.4% | nt | -29.5%
Cc1ccccc1NC(=O)c1c(NC(=O)c2ccncc2)sc2c1CCC(C(C)(C)C)C2 (stereo not drawn) | nt | 3.8% | 8.6% | nt | -0.5% | nt
COc1ccc(OC)c(NC(=O)C2CCCN(S(=O)(=O)c3ccc4[nH]c(=O)ccc4c3)C2)c1 (stereo not drawn) | nt | 14.7% | -0.4% | nt | 0.0% | nt
CC(/C=N/NC(=O)Cn1cnc2c1c(=O)n(C)c(=O)n2C)=C\c1ccco1 | -18.7% | 2.9% | 25.1µM* | 2.1% | -1.1% | 18.2%
COc1ccc(OCCC(=O)NC2=NCCS2)cc1 | -11.4% | 0.6% | 2.3% | -9.6% | -10.4% | 0.7%
COCCNC(=O)CCn1c(=O)c2cc(OC)c(OC)cc2n(CC(=O)Nc2ccc(F)c(Cl)c2)c1=O | nt | -5.6% | -4.0% | nt | -0.6% | nt
COc1ccc(NC2CCN(C3CC(=O)N(c4ccc(F)c(Cl)c4)C3=O)CC2)cc1 (stereo not drawn) | 6.31µM* | 1.0% | 11.2µM* | -35.4% | -12.2% | 114.9%
Cc1ccc2cc(C(c3nnnn3C3CCCC3)N3CCOCC3)c(=O)[nH]c2c1C (stereo not drawn) | 18.3% | 4.2% | 4.9% | -3.4% | -6.9% | -11.5%
COc1cc(Cl)c(C)cc1NC(=O)c1cnc(N2CCCCC2)c2ccccc12 | nt | -6.5% | -0.3% | nt | 0.6% | nt
CC1(C)C(C(=O)O)N2C(=O)CC2S1(=O)=O (stereo not drawn) | nt | nt | nt | nt | -3.5% | nt
O=C1CC(SC2=NCCS2)C(=O)N1c1ccc(Cl)cc1 (stereo not drawn) | 7.8% | -13.4% | 56.2µM* | -3.8% | -11.4% | -17.4%
O=C(CCNC(=O)c1ccc([N+](=O)[O-])cc1)NNC(=O)c1ccncc1 | 5.6% | -0.1% | -14.2% | 6.31µM* | -8.7% | -11.0%
Cc1occc1-c1nnc(SCC(=O)c2ccc3c(c2)OCCO3)n1CC1CCCO1 (stereo not drawn) | 6.9% | -9.3% | 50.1µM* | 0.3% | 1.8% | 2.7%
O=C(/C=C/c1ccco1)NC(=S)Nc1ccc(Cl)cn1 | ? | 0.9% | 35.5µM* | 13.9% | -17.4% | -40.6%
COc1ccc(N2CCN(C(c3cc4cc(C)ccc4[nH]c3=O)c3nnnn3Cc3ccccc3)CC2)cc1 (stereo not drawn) | 3.5% | -6.0% | ? | 12.8% | -3.3% | 0.5%
O=C1C2CC=C(Cl)CC2C(=O)N1CC1OCCc2ccccc21 (stereo not drawn) | -17.2% | -2.6% | 79.4µM* | -3.1% | -0.8% | -1.5%
SMILES | RE007 growth inh | AmpC detergent | Sm TGR inh | SARS PLP yeast | TbPYK inhibitor | AmpC inh no detg
O=c1/c(=C\c2ccc3c(c2)OCO3)sc2n1CCCN=2 | ? | -12.4% | -0.2% | -5.0% | -5.9% | -5.4%
CC(=O)c1cccc(OCc2cc(C(=O)N(C)CCC3CCOCC3)no2)c1 | 9.6% | ? | 2.24µM* | 4.1% | 8.8% | 45.5%
CC1=C(C(=O)Nc2ccccc2)C(c2ccc(Br)cc2)n2nc(CCCO)nc2N1 (stereo not drawn) | nt | 5.0% | 1.1% | nt | 3.9% | nt
CCNC(=O)c1c(NC(=O)Cc2coc3cc(C)cc(C)c23)sc2c1CCCC2 | nt | 14.7% | 0.2% | nt | -3.2% | nt
COc1cc2cc(C(c3nnnn3C3CCCC3)N3CCCCC3)c(=O)[nH]c2cc1OC (stereo not drawn) | -3.8% | 7.6% | -32.2% | 3.7% | -1.5% | -14.9%
Cc1ccc(/C=c2/sc3n(c2=O)CCCN=3)o1 | -17.5% | ? | 11.2µM* | -39.8% | -7.8% | -2.5%
Cc1coc(C)c1C(=O)CC1(O)C(=O)N(CCc2ccccc2)c2ccccc21 (stereo not drawn) | 15.0% | -3.1% | 14.1µM* | -2.9% | -12.3% | 0.8%
Cc1ccc(C(c2c(O)cc(C)n(Cc3ccco3)c2=O)N2CCC(C)CC2)cc1 (stereo not drawn) | nt | 20.1% | 10µM* | nt | -2.9% | nt
O=S(=O)(Nc1ccc(O)c2ccccc12)c1cccs1 | -9.0% | -9.1% | 20µM* | -10.8% | -16.4% | -37.1%
O=S(=O)(Nc1cccc(-c2ccc(N3CCCCCC3)nn2)c1)c1ccccc1Cl | 11.6% | -10.8% | 2.6% | -0.1% | 0.1% | 2.51µM*
CC1(C)NC(C(=O)O)Cc2c1[nH]c1ccccc21 (stereo not drawn) | -4.5% | ? | 39.8µM* | 1.1% | -27.6% | 139.0%
CC(=O)N1C(C(=O)O)Cc2c([nH]c3ccccc23)C1(C)C (stereo not drawn) | -8.4% | -5.1% | -2.8% | 5.2% | -2.5% | -6.7%
CC(=O)n1cc(N(C(=O)CCl)c2ccc(Cl)cc2)c2ccccc21 | ? | 3.1% | 0.316µM* | -4.1% | -0.7% | 28.6%
CCOC(=O)C1=C(O)/C(=C\c2cc(C)n(-c3ccc(F)cc3)c2C)N=C1C | 16.3% | ? | 14.1µM* | 3.4% | -5.2% | -34.9%
O=C1CC(N2CCc3ccccc32)C(=O)N1c1ccc(F)cc1 (stereo not drawn) | 8.7% | ? | -1.4%[57.1 µM] | 0.0% | -2.1% | -11.8%
Cc1ccc(C)c(NC(=O)C(OC(=O)c2ccc(NC(=O)CC#N)cc2)c2ccccc2)c1 (stereo not drawn) | 2.2% | 2.5% | -4.1% | nt | -18.3% | -57.5%
CCOC(=O)C1CCN(C(=O)CCS(=O)(=O)Cc2ccccc2)CC1 | 0.2% | -0.2% | 44.7µM* | 1.3% | 1.2% | -1.1%
Cc1ccc2cc(C(c3nnnn3C3CCCC3)N3CCN(c4ccccc4)CC3)c(=O)[nH]c2c1 (stereo not drawn) | -13.5%[3.69 µM] | -4.9% | 12.6µM* | 10.1% | nt | -9.4%
